This note sets out measurements from ChEMBL document CHEMBL3988442, “University of Dundee, Small-Polar-MMV Screening Library” (2021).

For some of these results: Measured potencies and affinities stand elsewhere.

Parameters in all cases: scale not given: direction of the effect not stated beside the values
Assay [1] concerns the target Protein translocase subunit SecA (Escherichia coli (strain K12)) (UniProt P10408). As to the kind of experiment: Assay to Identify E. coli SecA ATPase Inhibitors. It counts as functional. The following applies: 30 µM.
Assay [2] has as its target T1, Ubiquitin-activating enzyme e1, putative (Leishmania donovani (strain BPK282A1)) (UniProt E9BSI1).
T1 sequence (whole entry): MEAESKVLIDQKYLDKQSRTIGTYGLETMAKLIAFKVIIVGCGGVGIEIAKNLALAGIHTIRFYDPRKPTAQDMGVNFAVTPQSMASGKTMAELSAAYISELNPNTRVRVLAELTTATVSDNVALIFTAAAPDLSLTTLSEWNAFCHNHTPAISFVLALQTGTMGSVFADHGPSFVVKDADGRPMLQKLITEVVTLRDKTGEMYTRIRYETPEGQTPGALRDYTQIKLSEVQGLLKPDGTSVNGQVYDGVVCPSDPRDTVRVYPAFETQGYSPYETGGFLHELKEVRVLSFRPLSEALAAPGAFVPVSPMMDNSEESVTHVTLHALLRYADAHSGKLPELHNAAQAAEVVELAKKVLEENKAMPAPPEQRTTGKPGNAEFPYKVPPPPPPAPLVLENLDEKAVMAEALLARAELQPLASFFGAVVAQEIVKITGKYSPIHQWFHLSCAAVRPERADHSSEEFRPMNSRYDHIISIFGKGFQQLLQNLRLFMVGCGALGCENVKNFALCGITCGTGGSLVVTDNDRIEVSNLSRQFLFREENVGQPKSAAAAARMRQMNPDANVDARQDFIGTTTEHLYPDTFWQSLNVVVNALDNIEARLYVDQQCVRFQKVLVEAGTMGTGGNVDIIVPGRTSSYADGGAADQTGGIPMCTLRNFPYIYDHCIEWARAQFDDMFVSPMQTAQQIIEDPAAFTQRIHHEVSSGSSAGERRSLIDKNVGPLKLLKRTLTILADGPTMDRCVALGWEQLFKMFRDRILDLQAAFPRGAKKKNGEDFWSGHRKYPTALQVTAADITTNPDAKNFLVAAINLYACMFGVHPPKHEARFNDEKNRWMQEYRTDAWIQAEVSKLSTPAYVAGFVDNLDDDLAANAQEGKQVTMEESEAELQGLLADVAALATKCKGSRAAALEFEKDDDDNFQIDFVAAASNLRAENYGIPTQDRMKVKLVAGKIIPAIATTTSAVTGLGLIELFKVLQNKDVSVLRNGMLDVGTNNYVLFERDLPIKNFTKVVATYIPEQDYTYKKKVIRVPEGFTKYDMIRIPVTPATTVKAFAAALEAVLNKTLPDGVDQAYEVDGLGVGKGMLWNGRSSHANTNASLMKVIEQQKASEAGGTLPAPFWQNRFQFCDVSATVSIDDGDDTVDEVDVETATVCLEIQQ
As to the kind of experiment: Leishmania donovani Ubiquitin Activating Enzyme (LdE1). It counts as functional. The conditions noted are these: 30 µM.

The target of assay [3] is AMP-activated protein kinase, AMPK (Homo sapiens) (UniProt P54646+O43741+P54619+Q9UGJ0+Q9Y478+Q13131+Q9UGI9). As to the kind of experiment: AMP-dependent Kinase enzyme assay. An in vitro enzyme assay that detects ADP turnover that is directly proportional to AMPK activity. This uses naive AMPK that is activated during the assay with MK-8722. It counts as functional. The following applies: 30 µM.

For assay [4], the target named is Sialic acid-binding Ig-like lectin 9 (Homo sapiens) (UniProt Q9Y336). As to the kind of experiment: Hs-Siglec9 ALPHAscreen SOP 20170721. The conditions noted are these: 10 µM. (In Alpha technology, singlet oxygen from a donor bead excites a nearby acceptor bead.)
For assay [5], the system named is Trypanosoma cruzi. As to the kind of experiment: Trypanosoma cruzi phosphomannomutase and mannose-1-phosphate guanylyltransferase assay. The assay is classed as functional. The following applies: 10 µM.
Assay [6] has as its target T2, Arginase-2, mitochondrial (Homo sapiens) (UniProt P78540).
T2 sequence (whole entry): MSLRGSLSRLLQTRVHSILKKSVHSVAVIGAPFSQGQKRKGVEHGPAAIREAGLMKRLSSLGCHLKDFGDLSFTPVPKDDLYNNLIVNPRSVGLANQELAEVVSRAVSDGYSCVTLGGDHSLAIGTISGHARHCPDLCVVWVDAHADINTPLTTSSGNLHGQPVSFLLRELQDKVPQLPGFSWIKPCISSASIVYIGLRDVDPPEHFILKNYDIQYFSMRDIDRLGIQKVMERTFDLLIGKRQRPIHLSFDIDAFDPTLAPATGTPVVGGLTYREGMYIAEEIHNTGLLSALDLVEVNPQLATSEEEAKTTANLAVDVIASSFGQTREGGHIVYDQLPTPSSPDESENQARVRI
As to the kind of experiment: in vitro enzyme assay to detect the production of urea directly proportional to the activity of Arginase II. Further: in the data most compounds retested in dose-response had high values. The assay is classed as functional. The following applies: 33.3 µM.

The target of assay [7] is T3, Proteasome subunit beta (Trypanosoma cruzi) (UniProt O96673).
T3 sequence (whole entry): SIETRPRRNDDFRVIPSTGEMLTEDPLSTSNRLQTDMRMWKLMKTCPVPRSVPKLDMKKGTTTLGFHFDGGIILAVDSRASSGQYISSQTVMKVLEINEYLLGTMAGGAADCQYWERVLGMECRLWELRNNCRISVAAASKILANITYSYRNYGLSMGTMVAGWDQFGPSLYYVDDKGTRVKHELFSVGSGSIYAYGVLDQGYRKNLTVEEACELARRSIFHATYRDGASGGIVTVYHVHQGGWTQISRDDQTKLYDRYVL
As to the kind of experiment: Trypanosoma cruzi proteasome chymotrypsin-like activity (TcProtChymo) assay. Further: in the data most compounds retested in dose-response had high values. The assay is classed as functional. The following applies: 9.37 µM.

The species entered for assay [8] is Homo sapiens. As to the kind of experiment: To identify inhibition of the IFN signalling (Jak-Stat) pathway via expression of an eGFP reporter gene under the control of an IFN-stimulated response element (ISRE) containing MxA promoter. It counts as functional. The following applies: 30 µM. (A reporter such as luciferase makes a cellular process visible.)
Assay [9] has as its target T4, Tyrosyl-tRNA synthetase, putative (Trypanosoma cruzi (strain CL Brener)) (UniProt Q4DSP6).
T4 sequence (whole entry): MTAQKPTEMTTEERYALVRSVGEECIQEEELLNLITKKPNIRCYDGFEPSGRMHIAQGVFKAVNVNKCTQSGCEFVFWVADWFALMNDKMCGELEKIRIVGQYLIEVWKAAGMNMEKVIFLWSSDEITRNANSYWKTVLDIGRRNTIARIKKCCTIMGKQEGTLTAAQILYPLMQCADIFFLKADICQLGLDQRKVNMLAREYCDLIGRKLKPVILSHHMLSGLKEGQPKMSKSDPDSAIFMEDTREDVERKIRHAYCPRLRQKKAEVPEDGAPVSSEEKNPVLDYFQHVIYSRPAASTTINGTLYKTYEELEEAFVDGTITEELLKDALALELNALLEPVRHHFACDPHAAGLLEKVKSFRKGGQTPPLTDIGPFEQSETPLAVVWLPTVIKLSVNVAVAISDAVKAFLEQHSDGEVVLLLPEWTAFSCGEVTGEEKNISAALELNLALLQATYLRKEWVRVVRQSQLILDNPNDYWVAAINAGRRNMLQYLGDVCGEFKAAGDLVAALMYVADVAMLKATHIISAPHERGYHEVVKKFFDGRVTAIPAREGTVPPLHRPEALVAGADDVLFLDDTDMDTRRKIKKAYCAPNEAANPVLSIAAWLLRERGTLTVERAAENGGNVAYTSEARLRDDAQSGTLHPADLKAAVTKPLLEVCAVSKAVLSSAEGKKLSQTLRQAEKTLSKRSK
As to the kind of experiment: Trypanosoma cruzi tyrosyl tRNA synthetase (TcYRS) _High Tyrosine SOP. Further: in the data most compounds retested in dose-response had high values. The assay is classed as functional. The conditions noted are these: 30 µM.

Assay [10] deals with T4, Tyrosyl-tRNA synthetase, putative (Trypanosoma cruzi (strain CL Brener)). As to the kind of experiment: Trypanosoma cruzi tyrosyl tRNA synthetase (TcYRS) SOP. The assay is classed as functional. The conditions noted are these: 30 µM.
Assay [11] addresses Chromo domain-containing protein 1 (Saccharomyces cerevisiae (strain ATCC 204508 / S288c) (Baker's yeast)) (UniProt P32657). As to the kind of experiment: ScCHD-1 Enzyme Inhibition Assay. Further: in the data most compounds retested in dose-response had high values. The assay is classed as functional. The conditions noted are these: 30 µM.

Chain of Chromo domain-containing protein 1 (Saccharomyces cerevisiae (strain ATCC 204508 / S288c) (Baker's yeast)) (P32657 whole entry, the tested form may be a part): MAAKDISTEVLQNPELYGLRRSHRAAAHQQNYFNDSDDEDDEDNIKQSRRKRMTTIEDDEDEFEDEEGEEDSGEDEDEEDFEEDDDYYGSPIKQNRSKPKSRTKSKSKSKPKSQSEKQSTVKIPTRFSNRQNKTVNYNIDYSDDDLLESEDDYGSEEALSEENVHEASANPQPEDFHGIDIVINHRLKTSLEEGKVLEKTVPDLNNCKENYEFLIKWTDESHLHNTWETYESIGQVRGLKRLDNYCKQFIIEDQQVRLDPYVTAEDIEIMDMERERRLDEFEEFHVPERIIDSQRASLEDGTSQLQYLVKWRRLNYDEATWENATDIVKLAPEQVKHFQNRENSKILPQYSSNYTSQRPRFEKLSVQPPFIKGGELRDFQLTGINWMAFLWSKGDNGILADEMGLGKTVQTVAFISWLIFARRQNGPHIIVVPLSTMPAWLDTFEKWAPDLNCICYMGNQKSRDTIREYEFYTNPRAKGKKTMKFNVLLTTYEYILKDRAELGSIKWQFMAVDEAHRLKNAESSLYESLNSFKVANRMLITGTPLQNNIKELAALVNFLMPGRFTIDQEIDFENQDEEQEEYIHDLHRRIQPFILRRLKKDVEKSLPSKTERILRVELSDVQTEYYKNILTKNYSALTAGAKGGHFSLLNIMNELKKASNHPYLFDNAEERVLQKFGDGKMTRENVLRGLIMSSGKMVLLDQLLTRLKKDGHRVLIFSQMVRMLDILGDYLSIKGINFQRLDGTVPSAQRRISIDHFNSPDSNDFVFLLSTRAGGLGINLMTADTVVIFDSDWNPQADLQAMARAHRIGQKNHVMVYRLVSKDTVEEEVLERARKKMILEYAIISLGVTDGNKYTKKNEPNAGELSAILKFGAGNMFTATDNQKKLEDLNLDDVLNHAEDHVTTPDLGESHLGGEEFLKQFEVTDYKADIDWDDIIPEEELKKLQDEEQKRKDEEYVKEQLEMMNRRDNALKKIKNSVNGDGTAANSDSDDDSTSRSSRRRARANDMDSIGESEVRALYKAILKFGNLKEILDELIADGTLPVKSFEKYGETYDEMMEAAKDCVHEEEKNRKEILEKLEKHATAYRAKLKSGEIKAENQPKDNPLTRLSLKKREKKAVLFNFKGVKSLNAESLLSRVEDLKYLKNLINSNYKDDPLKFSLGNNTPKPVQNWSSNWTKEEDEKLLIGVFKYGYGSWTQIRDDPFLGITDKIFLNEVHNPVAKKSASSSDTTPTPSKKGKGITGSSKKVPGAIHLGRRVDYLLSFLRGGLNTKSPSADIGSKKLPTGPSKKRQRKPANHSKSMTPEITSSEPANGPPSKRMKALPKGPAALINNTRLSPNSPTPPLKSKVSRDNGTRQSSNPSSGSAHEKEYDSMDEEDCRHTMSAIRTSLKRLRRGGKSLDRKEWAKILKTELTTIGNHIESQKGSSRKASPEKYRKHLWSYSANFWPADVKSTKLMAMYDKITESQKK
Chain of Sialic acid-binding Ig-like lectin 9 (Homo sapiens) (Q9Y336 whole entry): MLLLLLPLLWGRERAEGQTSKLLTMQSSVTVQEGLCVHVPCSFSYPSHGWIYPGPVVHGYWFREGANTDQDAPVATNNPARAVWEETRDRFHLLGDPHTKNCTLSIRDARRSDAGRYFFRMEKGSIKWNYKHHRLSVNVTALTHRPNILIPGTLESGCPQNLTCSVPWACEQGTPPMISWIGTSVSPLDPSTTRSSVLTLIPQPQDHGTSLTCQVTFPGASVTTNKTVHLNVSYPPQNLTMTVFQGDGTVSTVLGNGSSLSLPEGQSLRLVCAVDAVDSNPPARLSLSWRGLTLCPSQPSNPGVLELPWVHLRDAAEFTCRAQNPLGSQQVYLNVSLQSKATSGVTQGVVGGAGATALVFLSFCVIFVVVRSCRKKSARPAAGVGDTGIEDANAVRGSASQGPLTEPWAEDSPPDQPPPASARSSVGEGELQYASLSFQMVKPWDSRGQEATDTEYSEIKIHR
Chain of Protein translocase subunit SecA (Escherichia coli (strain K12)) (P10408 whole entry): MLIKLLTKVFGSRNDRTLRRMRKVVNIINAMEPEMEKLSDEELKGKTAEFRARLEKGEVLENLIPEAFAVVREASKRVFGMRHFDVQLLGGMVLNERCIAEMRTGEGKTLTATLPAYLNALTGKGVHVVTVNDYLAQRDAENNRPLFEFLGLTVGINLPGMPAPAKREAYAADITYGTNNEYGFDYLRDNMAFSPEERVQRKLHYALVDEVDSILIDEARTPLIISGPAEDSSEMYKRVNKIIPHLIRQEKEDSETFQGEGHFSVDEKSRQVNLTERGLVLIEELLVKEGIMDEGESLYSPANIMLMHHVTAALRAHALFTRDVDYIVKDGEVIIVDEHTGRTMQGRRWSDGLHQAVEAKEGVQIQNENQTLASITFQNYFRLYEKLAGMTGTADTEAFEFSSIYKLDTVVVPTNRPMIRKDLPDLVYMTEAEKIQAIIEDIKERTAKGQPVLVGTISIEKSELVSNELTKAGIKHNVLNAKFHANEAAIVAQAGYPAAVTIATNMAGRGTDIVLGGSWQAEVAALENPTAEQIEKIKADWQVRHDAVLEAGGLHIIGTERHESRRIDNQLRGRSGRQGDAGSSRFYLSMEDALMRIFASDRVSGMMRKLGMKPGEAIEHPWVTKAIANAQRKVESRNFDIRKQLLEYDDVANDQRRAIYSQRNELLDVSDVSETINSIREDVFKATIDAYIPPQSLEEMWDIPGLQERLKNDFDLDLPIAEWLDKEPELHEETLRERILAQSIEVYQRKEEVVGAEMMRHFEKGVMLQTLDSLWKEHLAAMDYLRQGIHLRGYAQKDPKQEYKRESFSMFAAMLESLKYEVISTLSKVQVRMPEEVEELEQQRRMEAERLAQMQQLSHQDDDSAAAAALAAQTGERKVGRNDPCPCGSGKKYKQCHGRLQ

As to `COc1ccc(NC(=O)CCC2CCCN(Cc3ncon3)C2)c(C)c1` (stereo not drawn), the Percent Effect was -3.42% in [1]; 2.67% in assay [2]; -0.626% in assay [3]; -0.0167% in [4]; -5.36% in [5]; -3.65% in [6]. Moreover, the Percent Effect in assay [7] was 22%; in [8] it was 22.2%; in assay [9], 6.01%; in assay [10], 11.1%; in assay [11], -6.4%.
For `Fc1ccc(CN2CCO[C@H]3[C@H](OCCN4CCCC4)CC[C@@H]32)cc1`, the Percent Effect is 7.01% in assay [1]; 10.7% in assay [2]; 5.78% in assay [3]; 7.14% in assay [4]; -4.05% in [5]; -51.1% in [6]. Besides, the Percent Effect was 12.8% in [7]; -9.42% in [8]; 5.21% in [9]; 12.5% in assay [10]; -3.68% in assay [11].
For `Cc1cc(C)n(C2CCCN(C(=O)CCNS(C)(=O)=O)C2)n1` (stereo not drawn), the Percent Effect is 2.69% in assay [1]; -6.33% in assay [2]; -12.4% in assay [3]; -1.59% in assay [4]; -0.103% in [5]; 7.53% in assay [6]. For the same compound, the Percent Effect is 8.58% in assay [7]; 12.6% in assay [8]; 2.08% in assay [9]; 7.59% in assay [10]; -22.7% in assay [11].
As to `CC(=O)NCC(=O)N1C[C@H](OCc2cccnc2)[C@H]2COC[C@H]21`, the Percent Effect in assay [1] was -4.16%; in assay [2] it was 2.7%; in assay [3], 1.91%; in [4], 2.9%; in [5], -4.49%; in assay [6], 2.5%. The Percent Effect in assay [7] is 12.3%; in assay [8] it was 5.47%; in assay [9], 4.95%; in assay [10], 6.1%; in assay [11], -2.54%.
On to `Cc1cc(CN2CCN(C(=O)NC(C)c3cccnc3)CC2)on1` (stereo not drawn), for which the Percent Effect is -2.66% in [1]; 13.2% in assay [2]; -2.63% in [3]; 3.25% in assay [4]; 8.08% in [5]; 1.92% in assay [6]. In addition, the Percent Effect in assay [7] was 10.7%; in assay [8], 2.49%; in assay [9] it was -0.49%; in assay [10] it was 19.5%; in assay [11], -6.79%.
For the compound `CC(=O)N1CCCN(C(=O)NCCc2ccc(Cl)s2)CC1`, the Percent Effect is -2.98% in assay [1]; -1.27% in [2]; 2.05% in assay [3]; 0.11% in assay [4]; 2.97% in [5]; -4.95% in assay [6]. For the same compound, the Percent Effect was 6.35% in assay [7]; 15.8% in assay [8]; 3.12% in assay [9]; 7.59% in assay [10]; 7.14% in assay [11].
With `O=C(c1ccccc1N1CCOCC1)N1CCCC(n2cccn2)C1` (stereo not drawn), the Percent Effect in assay [1] is -5.13%; in assay [2] it was 2.7%; in assay [3] it was -10.8%; in assay [4] it was 3.15%; in assay [5] it was -1.98%; in [6], -0.802%. In addition, the Percent Effect was 3.06% in [7]; 12.4% in assay [8]; 5.42% in assay [9]; 13.6% in assay [10]; -3.66% in assay [11].
With `CS(=O)(=O)N1CCCCCC1C1CCN(c2ncccc2C#N)CC1` (stereo not drawn), the Percent Effect in assay [1] was -0.308%; in assay [2] it was -5.26%; in [3], 9.82%; in assay [4], 3.04%; in [5] it was 6.58%; in assay [6] it was 0%. For the same compound, the Percent Effect in assay [7] was -0.668%; in assay [8] it was -7.75%; in assay [9] it was 0.49%; in [10] it was 0%; in [11], 2.11%.
